Structures are written as SMILES. Calls of active or inactive are those of the source.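 The calls were made as follows: active = melting temperature shift above 3 C; inconclusive = shift above 1 C but not above 3 C; inactive = the rest.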

The source of these data is PubChem BioAssay AID2427 (National Center for Advancing Translational Sciences (NCATS), 2010).

Sequence of 15-hydroxyprostaglandin dehydrogenase [NAD(+)] (Homo sapiens) (P15428 whole entry, looked up): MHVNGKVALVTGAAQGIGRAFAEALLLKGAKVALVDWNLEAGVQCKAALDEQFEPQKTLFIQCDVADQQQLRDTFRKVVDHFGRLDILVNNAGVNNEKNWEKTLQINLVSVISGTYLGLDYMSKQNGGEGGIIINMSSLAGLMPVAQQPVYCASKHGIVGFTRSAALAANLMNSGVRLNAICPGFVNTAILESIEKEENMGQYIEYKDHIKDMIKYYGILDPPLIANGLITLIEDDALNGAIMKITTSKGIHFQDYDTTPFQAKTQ

The target in one test is 15-hydroxyprostaglandin dehydrogenase [NAD(+)] (Homo sapiens) (UniProt P15428). Put plainly: Thermal Shift Assay for Inhibitors of HPGD (15-Hydroxyprostaglandin Dehydrogenase). The conditions noted are these: Recombinant HPGD thermal shift, SYPRO orange DSF, at 250 µM, stronger effect = higher value. The procedure:
Assay Overview: Human 15-Hydroxyprostaglandin dehydrogenase (HPGD) catalyzes the inactivation of prostaglandin E2, and plays a major role in cancer biology by antagonizing the oncogenic potential of cyclooxygenase type 2 (COX2). Studies to assess the stability of human 15-PGDH in presence of compounds was performed as described (Niesen et al., 2007) with variations. References 1. Myung SJ, Rerko RM, Yan M, Platzer P, Guda K, Dotson A, Lawrence E, Dannenberg AJ, Lovgren AK, Luo G, Pretlow TP, Newman RA, Willis J, Dawson D, Markowitz SD. 15-Hydroxyprostaglandin dehydrogenase is an in vivo suppressor of colon tumorigenesis. Proc Natl Acad Sci U S A. 2006 Aug 8;103(32):12098-102. 2. Yan M, Rerko RM, Platzer P, Dawson D, Willis J, Tong M, Lawrence E, Lutterbaugh J, Lu S, Willson JK, Luo G, Hensold J, Tai HH, Wilson K, Markowitz SD. 15-Hydroxyprostaglandin dehydrogenase, a COX-2 oncogene antagonist, is a TGF-beta-induced suppressor of human gastrointestinal cancers. Proc Natl Acad Sci U S A. 2004 Dec 14;101(50):17468-73. 3. Yang L, Amann JM, Kikuchi T, Porta R, Guix M, Gonzalez A, Park KH, Billheimer D, Arteaga CL, Tai HH, Dubois R, Carbone DP, Johnson DH. Inhibition of Epidermal Growth Factor Receptor Signaling Elevates 15-Hydroxyprostaglandin Dehydrogenase in Non-Small-Cell Lung Cancer. Cancer Res. 2007 Jun 15;67(12):5587-5593. 4. Niesen FH, Berglund H, Vedadi M: The use of differential scanning fluorimetry to detect ligand interactions that promote protein stability. Nature protocols 2007; 2:2212-2221 NIH Chemical Genomics Center [NCGC] Structural Genomics Consortium [SGC]
HPGD was diluted to a final assay concentration of 1 uM in 100 mM Tris buffer, pH 8.0, containing 0.01% Tween-20 and 1:1000 SYPRO orange dye. The final assay volume is 10 ul, with or without 200 uM of either NAD+ or NADH. Compounds were added 1:5 from appropriate stock solutions in 10% (v/v) DMSO to comprise either 50 or 250 uM final concentrations. Heat denaturation curves were recorded using a RT-PCR instrument (Mx3005p, Agilent) applying a temperature gradient of 2 degree C/min. Analysis of the data was performed using DSF Analysis vers. 2.5 (ftp://ftp.sgc.ox.ac.uk/pub/biophysics) and Prism 5.0 (GraphPad Software, Inc.)
As for `O=C(CSc1nc2ncc(Br)cc2[nH]1)c1cccc([N+](=O)[O-])c1`, the thermal shift (delta Tm) was 6.9 C (active).
As to `Cc1ccc(C)c(Cn2nnc3c(=O)[nH]c(C(=O)NCc4ccco4)nc32)c1`, the thermal shift (delta Tm) is 7.5 C (active).

The same test, now with this note: Recombinant HPGD thermal shift, SYPRO orange DSF, measured here: delta Tm with NADH cofactor, at 250 µM, stronger effect = higher value.
As to `O=C(CSc1nc2ncc(Br)cc2[nH]1)c1cccc([N+](=O)[O-])c1`, the thermal shift (delta Tm) worked out at 1.7 C.
In the case of `Cc1ccc(C)c(Cn2nnc3c(=O)[nH]c(C(=O)NCc4ccco4)nc32)c1`, the thermal shift (delta Tm) amounted to 4.8 C.
